Test results published in ChEMBL document CHEMBL3988442, “University of Dundee, Small-Polar-MMV Screening Library” (2021).

The compounds below were run against T1, Tyrosyl-tRNA synthetase, putative (Trypanosoma cruzi (strain CL Brener)) (UniProt Q4DSP6) (assay: Trypanosoma cruzi tyrosyl tRNA synthetase (TcYRS) _High Tyrosine SOP). Conditions: 30 µM.
T1 sequence (whole entry): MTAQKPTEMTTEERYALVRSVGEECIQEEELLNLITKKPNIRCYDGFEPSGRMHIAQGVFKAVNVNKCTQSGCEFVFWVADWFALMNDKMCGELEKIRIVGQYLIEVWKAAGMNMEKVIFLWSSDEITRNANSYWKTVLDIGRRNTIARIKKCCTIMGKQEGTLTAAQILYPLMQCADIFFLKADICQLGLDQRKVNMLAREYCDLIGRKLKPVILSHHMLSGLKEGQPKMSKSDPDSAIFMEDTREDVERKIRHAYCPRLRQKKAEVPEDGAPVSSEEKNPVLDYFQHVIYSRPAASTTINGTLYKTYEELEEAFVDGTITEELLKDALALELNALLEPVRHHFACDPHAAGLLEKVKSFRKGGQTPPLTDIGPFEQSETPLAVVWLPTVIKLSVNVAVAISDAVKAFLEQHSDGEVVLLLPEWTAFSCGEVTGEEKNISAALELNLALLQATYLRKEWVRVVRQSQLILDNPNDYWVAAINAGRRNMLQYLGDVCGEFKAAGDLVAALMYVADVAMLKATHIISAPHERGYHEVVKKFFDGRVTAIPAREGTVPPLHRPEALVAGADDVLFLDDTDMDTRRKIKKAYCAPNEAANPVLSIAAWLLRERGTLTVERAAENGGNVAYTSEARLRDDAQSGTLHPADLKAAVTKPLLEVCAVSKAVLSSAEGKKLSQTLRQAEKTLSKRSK
Format: functional
Parameters: scale not given: direction of the effect not stated beside the values

In order of falling Percent Effect:
1. c1cnn(CC2CCCCN2Cc2cn3ccsc3n2)c1 (stereo not given)  10.1%
2. c1ccc(CNC2CCc3ncnn3C2)nc1 (stereo not given)  9.09%
3. CN(C)CC1CN(Cc2ccsc2)Cc2nccn2C1 (stereo not given)  8.95%
4. CCOc1c(Cl)cccc1NCc1cc(C)on1  8.13%
5. Cc1[nH]ccc1C(=O)N1CCCC(c2nccn2Cc2cscn2)C1 (stereo not given)  7.98%
6. CS(=O)(=O)NCc1cc2n(n1)CCCN(Cc1cccc(C#N)c1)C2  7.98%
7. Cc1noc(C)c1C(=O)N1CC[C@H]2C[C@@H](c3nccs3)O[C@@H]2C1  7.89%
8. COCCN(C)C[C@@H]1CCC[C@@H]2CN(c3cc(OC)ncn3)C[C@@H]21  7.89%
9. Cc1ccc(C(=O)N2CCC3(CC2)CCN(CCN(C)C)C3=O)cn1  7.73%
10. CCC(NC(=O)CC(F)(F)F)c1ccccc1OCC(=O)N1CCCC1 (stereo not given)  7.18%
11. Cn1ccc(CN2CCC(NC(=O)Cc3ccccc3)CC2)cc1=O  7.18%
12. Cc1nc(CN2CCCC(CCc3c(F)cccc3F)C2)c[nH]1 (stereo not given)  5.85%
13. Cc1ccccc1N1CC2(CCN(S(=O)(=O)c3cccs3)C2)CC1=O (stereo not given)  5.8%
14. Cc1ccc(C(=O)N2CCN(Cc3ccsc3)CC2)n1C  5.79%
15. CC(C)N(Cc1nc2c(cnn2C)c(=O)[nH]1)c1ccccc1  5.26%
16. COCC(C)N(C)C(=O)c1nc(S(C)(=O)=O)n2ccccc12 (stereo not given)  5.26%
17. CCc1nccn1C1CCCN(C(=O)c2csc(NC(C)=O)n2)C1 (stereo not given)  4.9%
18. CNC(=O)c1cccnc1Oc1ccccc1  4.83%
19. Cc1ccc(CN2CCCn3c(nc(Cn4cncn4)cc3=O)C2)s1  4.74%
20. Cc1ccc2oc(C(=O)N3CCc4nnc(N(C)C)cc4C3)cc2n1  4.74%
21. O=C(NCCn1nc2ccccn2c1=O)c1cccc2[nH]ncc12  4.31%
22. O=C(NCc1cc[nH]n1)NCC(c1ccc(F)cc1)N1CCOCC1 (stereo not given)  4.31%
23. CCn1nc(C)c(CCNC(=O)C2CCCN(C(=O)N(C)C)C2)c1C (stereo not given)  3.72%
24. CC(NC(=O)NCCCn1cncn1)c1ccccc1Cl (stereo not given)  3.68%
25. O=C(NCc1cc[nH]n1)N(CCCO)C1CCc2ccccc21 (stereo not given)  3.68%
26. CN(Cc1nnc(-c2ccco2)o1)C1CCCN(c2cccnn2)C1 (stereo not given)  3.35%
27. O=C1CCCc2nccc(-c3ccccc3)c21  3.17%
28. Cc1nc(CN2CCCC(CCc3ccc(F)cc3F)C2)c[nH]1 (stereo not given)  2.66%
29. CCn1cc2c(n1)C(COC)CN(Cc1ccccn1)C2 (stereo not given)  2.63%
30. CCSCCC(=O)NS(=O)(=O)c1ccc2c(c1)OCCO2  2.39%
31. CC1CCCCN1Cc1ccc(-c2ccccc2C(=O)O)cc1 (stereo not given)  2.12%
32. c1ccc(OCc2nnc3n2CCN(CC2CCOCC2)C3)nc1  0.526%
33. COCCC(=O)N1CCn2c(COCC3CC3)cnc2C1C (stereo not given)  0.526%
34. CC(C)NC(=O)N1CCN(Cc2ccccn2)CC2(CC(=O)N(C)C2)C1 (stereo not given)  0%
35. COCCOc1cccc(C(=O)N2CCCC(n3ccnc3C)C2)c1 (stereo not given)  0%
36. Cc1cccc(C(=O)N2CCCN(Cc3cnn(C)c3)CC2)n1  -0.478%
37. O=S(=O)(c1ccccc1)N1CCCCC1c1cc[nH]n1 (stereo not given)  -3.17%
38. O=C(CSc1ccc(F)c(F)c1)NS(=O)(=O)c1ccc2c(c1)OCCO2  -4.31%
39. O=C(NCC1CC1)C1CCC2(CCN(C(=O)c3ccccn3)CC2)O1 (stereo not given)  -4.83%
40. CC(C)CN1C[C@@H]2CN(C(=O)[C@H]3CCCO3)C[C@@H]2C1=O  -5.8%

Each compound was assayed against T1, Tyrosyl-tRNA synthetase, putative (Trypanosoma cruzi (strain CL Brener)) (assay: Trypanosoma cruzi tyrosyl tRNA synthetase (TcYRS) SOP). Conditions: 30 µM.
Format: functional
Parameters: scale not given: direction of the effect not stated beside the values

In order of falling Percent Effect:
1. O=C(NCCn1nc2ccccn2c1=O)c1cccc2[nH]ncc12  22.9%
2. CCOc1c(Cl)cccc1NCc1cc(C)on1  22.9%
3. O=C(NCc1cc[nH]n1)NCC(c1ccc(F)cc1)N1CCOCC1 (stereo not given)  20.5%
4. CCC(NC(=O)CC(F)(F)F)c1ccccc1OCC(=O)N1CCCC1 (stereo not given)  20.5%
5. c1ccc(CNC2CCc3ncnn3C2)nc1 (stereo not given)  20.5%
6. CS(=O)(=O)NCc1cc2n(n1)CCCN(Cc1cccc(C#N)c1)C2  19.5%
7. COCCOc1cccc(C(=O)N2CCCC(n3ccnc3C)C2)c1 (stereo not given)  18.8%
8. c1cnn(CC2CCCCN2Cc2cn3ccsc3n2)c1 (stereo not given)  18.1%
9. CC(C)N(Cc1nc2c(cnn2C)c(=O)[nH]1)c1ccccc1  18.1%
10. Cc1[nH]ccc1C(=O)N1CCCC(c2nccn2Cc2cscn2)C1 (stereo not given)  17.1%
11. Cn1ccc(CN2CCC(NC(=O)Cc3ccccc3)CC2)cc1=O  13.2%
12. CC(NC(=O)NCCCn1cncn1)c1ccccc1Cl (stereo not given)  12.8%
13. CN(C)CC1CN(Cc2ccsc2)Cc2nccn2C1 (stereo not given)  12.8%
14. Cc1noc(C)c1C(=O)N1CC[C@H]2C[C@@H](c3nccs3)O[C@@H]2C1  12.8%
15. Cc1ccc(CN2CCCn3c(nc(Cn4cncn4)cc3=O)C2)s1  12.8%
16. CC(C)CN1C[C@@H]2CN(C(=O)[C@H]3CCCO3)C[C@@H]2C1=O  12.5%
17. CNC(=O)c1cccnc1Oc1ccccc1  12.5%
18. CCc1nccn1C1CCCN(C(=O)c2csc(NC(C)=O)n2)C1 (stereo not given)  11.8%
19. CCSCCC(=O)NS(=O)(=O)c1ccc2c(c1)OCCO2  10.8%
20. CN(Cc1nnc(-c2ccco2)o1)C1CCCN(c2cccnn2)C1 (stereo not given)  8.43%
21. O=C(CSc1ccc(F)c(F)c1)NS(=O)(=O)c1ccc2c(c1)OCCO2  8.43%
22. COCC(C)N(C)C(=O)c1nc(S(C)(=O)=O)n2ccccc12 (stereo not given)  8.43%
23. CCn1cc2c(n1)C(COC)CN(Cc1ccccn1)C2 (stereo not given)  7.69%
24. Cc1ccc(C(=O)N2CCN(Cc3ccsc3)CC2)n1C  7.69%
25. COCCN(C)C[C@@H]1CCC[C@@H]2CN(c3cc(OC)ncn3)C[C@@H]21  7.69%
26. Cc1ccc(C(=O)N2CCC3(CC2)CCN(CCN(C)C)C3=O)cn1  7.5%
27. Cc1nc(CN2CCCC(CCc3c(F)cccc3F)C2)c[nH]1 (stereo not given)  7.32%
28. Cc1nc(CN2CCCC(CCc3ccc(F)cc3F)C2)c[nH]1 (stereo not given)  7.32%
29. COCCC(=O)N1CCn2c(COCC3CC3)cnc2C1C (stereo not given)  5.13%
30. Cc1ccc2oc(C(=O)N3CCc4nnc(N(C)C)cc4C3)cc2n1  5.13%
31. CCn1nc(C)c(CCNC(=O)C2CCCN(C(=O)N(C)C)C2)c1C (stereo not given)  4.88%
32. O=C(NCc1cc[nH]n1)N(CCCO)C1CCc2ccccc21 (stereo not given)  2.56%
33. CC1CCCCN1Cc1ccc(-c2ccccc2C(=O)O)cc1 (stereo not given)  2.5%
34. Cc1ccccc1N1CC2(CCN(S(=O)(=O)c3cccs3)C2)CC1=O (stereo not given)  2.5%
35. Cc1cccc(C(=O)N2CCCN(Cc3cnn(C)c3)CC2)n1  1.21%
36. O=S(=O)(c1ccccc1)N1CCCCC1c1cc[nH]n1 (stereo not given)  0%
37. CC(C)NC(=O)N1CCN(Cc2ccccn2)CC2(CC(=O)N(C)C2)C1 (stereo not given)  0%
38. O=C(NCC1CC1)C1CCC2(CCN(C(=O)c3ccccn3)CC2)O1 (stereo not given)  -10%
39. O=C1CCCc2nccc(-c3ccccc3)c21  -45%
40. c1ccc(OCc2nnc3n2CCN(CC2CCOCC2)C3)nc1  -89.7%
